Experimental findings from PubChem BioAssay AID687016 (The Scripps Research Institute Molecular Screening Center, 2013) are described below.

Molecules are shown by their SMILES. In all, about 370,000 compounds went through this assay and about 2,800 (0.76%) were called active. What follows is part of a selection rich in actives, with near analogues and random picks from the rest. A number with no mark means an inactive call. Cut-off read from the data, not from the text of the source: active = inhibition above about 21%; inactive = the rest.

In this assay the target is E3 ubiquitin-protein ligase UHRF1 (Homo sapiens) (UniProt Q96T88). Briefly: UHRF1 methylated DNA binding inhibitors, primary screen, counter-screen for MBD2 inhibitor project, biochemical, TR-FRET, human UHRF1, single concentration (AID 687016).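 Note: UHRF1 SRA domain binding a hemimethylated CpG hairpin DNA probe; 0% = median of test compound wells and 100% = reference inhibitor.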 Conditions: UHRF1 binding to methylated oligo, at 4.4 µM, stronger effect = higher value. Background: A counterscreen serves to expose hits that act by an unwanted route or on another target.
E3 ubiquitin-protein ligase UHRF1 (Homo sapiens), sequence (Q96T88 whole entry, looked up, the tested form may be a part): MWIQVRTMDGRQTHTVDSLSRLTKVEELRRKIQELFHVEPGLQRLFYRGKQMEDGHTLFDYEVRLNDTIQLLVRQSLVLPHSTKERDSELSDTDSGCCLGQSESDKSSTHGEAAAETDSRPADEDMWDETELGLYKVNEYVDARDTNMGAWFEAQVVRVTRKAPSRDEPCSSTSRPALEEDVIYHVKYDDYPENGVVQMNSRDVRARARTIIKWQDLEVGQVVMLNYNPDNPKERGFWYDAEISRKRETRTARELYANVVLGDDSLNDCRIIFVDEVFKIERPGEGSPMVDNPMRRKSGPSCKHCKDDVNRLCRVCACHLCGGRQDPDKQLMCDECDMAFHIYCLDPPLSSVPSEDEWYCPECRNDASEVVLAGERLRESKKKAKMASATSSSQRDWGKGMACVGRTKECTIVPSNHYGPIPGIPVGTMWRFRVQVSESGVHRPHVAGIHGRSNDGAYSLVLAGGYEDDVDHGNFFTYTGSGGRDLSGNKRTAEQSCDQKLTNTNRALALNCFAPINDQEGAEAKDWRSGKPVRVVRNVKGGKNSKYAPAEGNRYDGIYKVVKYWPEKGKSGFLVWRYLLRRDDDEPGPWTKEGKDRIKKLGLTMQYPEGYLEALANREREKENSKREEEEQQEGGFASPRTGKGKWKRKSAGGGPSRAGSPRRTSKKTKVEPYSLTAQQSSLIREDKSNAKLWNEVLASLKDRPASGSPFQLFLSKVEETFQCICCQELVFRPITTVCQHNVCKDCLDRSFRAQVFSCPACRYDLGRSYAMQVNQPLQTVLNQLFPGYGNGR
Turning to `CN(CCc1ccccc1)C(=O)Cn1nc(-c2ccccc2)ccc1=O`, the inhibition (as a rule, the relative decrease from the control value, in per cent) was 1.78%.

In the case of `COc1ccc(-n2c(SCC(=O)Nc3ccc4c(c3)OCCO4)nnc2-c2ccc(Cl)cc2)cc1`, the inhibition was 2.21%.

With `COCCOC(=O)C1=C(C)NC(=O)NC1c1cc2c(cc1Br)OCO2` (centres undefined), the inhibition is 0.79%.

Take `Cc1cc(NC(=O)COC(=O)COc2ccc(Cl)cc2C)c([N+](=O)[O-])cc1C`: the inhibition is 23% (active).

Consider `Cc1ccccc1CN1CCCCC(NC(=O)Nc2ccccc2F)C1=O` (centres undefined), for which the inhibition was -1.71%.

Consider `COC(=O)Cc1c(O)ccn(Cc2cccc(C(F)(F)F)c2)c1=O`, for which the inhibition is -0.17%.

On to `O=C(CN1CCCCC1)Nc1ccccc1Cl`, for which the inhibition was 45.6% (active).

As to `COc1ccc2c(C(C)c3ccc(N)cc3)cn(C)c2c1` (centres undefined), the inhibition is 3.85%.

Take `C[C@H]1[C@H](NC(=O)c2cccc(N(C)C)c2)CC[C@@]23CCCN2C(=O)CCC[C@@H]13`: the inhibition was 0.44%.

Regarding `C=CCN1[C@H](CC(C)C)COc2cccc(N3CCCC3)c2S1(=O)=O`, the inhibition is -0.17%.

Consider `COC(=O)c1ccc2nc(-c3ccc(C)cc3)c(Cc3ccc(OC)cc3C)n2c1`, for which the inhibition was 21.6% (active).

For the molecule `O=C(NC1CCCCN(Cc2cccc(C(F)(F)F)c2)C1=O)c1ccccc1I` (centres undefined), the inhibition is -2.03%.

On to `Cc1cc(C)c(OCCN2CC(C)OC(C)C2)c(Br)c1` (centres undefined), for which the inhibition was 22.5% (active).

Regarding `CC(C)Oc1ccc(C2NC(=O)NC2=O)cc1` (centres undefined), the inhibition was 25% (active).

On to `COc1ccc(C(=O)NNc2cc(C)nc(NNC(=O)c3ccc(OC)cc3)n2)cc1`, for which the inhibition was 20.7% (active).

As for `CCCC(C(=O)OCCN(CC)CC)(c1ccccc1)c1ccccc1`, the inhibition was 0%.

Consider `Cc1cccc(Cn2c(N3CCN(c4ccccc4)CC3)nc3c2c(=O)n(C)c(=O)n3C)c1`, for which the inhibition is 23.8% (active).

As for `COC(=O)[C@]12C[C@H](CC(=O)N3CCOCC3)C(=O)N(Cc3ccc(Cl)cc3Cl)C1=C[C@H](COCc1ccccc1)O[C@@H]2C`, the inhibition was 0.29%.

As to `Cc1cc(C(=O)OCC(=O)N2C(C)CCCC2C)c2ccccc2n1` (centres undefined), the inhibition was 1.46%.

Take `Cc1ccccc1Cn1c2ccccc2c2cnn(CC(=O)NCc3ccco3)c(=O)c21`: the inhibition was 22.5% (active).

As for `CC(c1c[nH]c2ccccc12)c1c(-c2ccccc2)n(C)c2ccccc12` (centres undefined), the inhibition was 1.29%.

Take `CCOc1ccc(Oc2c(Cl)cnn(-c3ccc(C)cc3)c2=O)cc1`: the inhibition is 0.41%.

In the case of `COc1ccc(NC(=O)C2(C)Cc3c(-c4cccc(NC(C)=O)c4)ccnc3O2)cc1OC` (centres undefined), the inhibition is 3.78%.

Take `O=C(CN1CCCc2ccccc21)NCc1ccc(F)cc1`: the inhibition was -2.07%.

For the molecule `COc1ccc(-c2nc3ccc(Br)cn3c2Cc2ccc(C)cc2)cc1OC`, the inhibition is 4.35%.

In the case of `COc1ccc(CSc2nnc(-c3cccc(C)c3)n2C)cc1`, the inhibition is 0.25%.

Consider `O=C(NCc1ccco1)C1CCCN(S(=O)(=O)c2ccc(Cl)s2)C1` (centres undefined), for which the inhibition was -1.18%.

As for `Cc1c(C(C)c2ccccc2O)[nH]c2ccccc12` (centres undefined), the inhibition was -2.42%.

`O=C(CN1CCCCCC1)Nc1c(Cl)cc(Cl)cc1Cl`: the inhibition was -0.79%.

For `C=CCOC/C=C/C#CCN(CC=C)Cc1ccc(OC)cc1OC`, the inhibition is -1.02%.

As to `COC(=O)c1ccc2nc(-c3cccc(Br)c3)c(Cc3ccccc3C(F)(F)F)n2c1`, the inhibition was 3.57%.

For `Cc1ccc(C(=O)O)cc1-c1ccc(/C=C2\SC(=O)N(CC(=O)Nc3ccc4c(c3)OCO4)C2=O)o1`, the inhibition is 12.9%.

In the case of `CCCNC(=O)Nc1ccc2c(c1)C(=O)N(C)[C@H]1CC[C@H](CC(=O)NCC3CCCCC3)O[C@@H]1CO2`, the inhibition was 10.6%.

Take `COc1cccc(CNC(=O)C2CCCN(c3nc4ccccc4o3)C2)c1OC` (centres undefined): the inhibition is 3.57%.

For the molecule `CCCC[C@H](C(=O)N(CC)c1ccccc1)[C@@H](O)c1ccc2ccccc2c1`, the inhibition was -2.02%.

With `C=CC1=C(C(=O)O)N2C(=O)[C@@H](NC(=O)/C(=N\OCC(=O)O)c3csc(N)n3)[C@H]2SC1`, the inhibition was 77.4% (active).

`Nc1ncnc2c1ncn2[C@@H]1O[C@H](C(=O)NCC(F)(F)F)[C@@H](O)[C@H]1O`: the inhibition is -0.85%.

As for `Cc1c[nH]c2cccc(-c3ccc(Cl)cc3)c12`, the inhibition is -1.82%.

With `CCOC(=O)c1sc2nc(C)nc(SCC(N)=O)c2c1C`, the inhibition is -1.2%.

For `O=C(NCc1ccc(Cl)cc1)NCc1ccc(Cl)cc1`, the inhibition is 24.9% (active).

As to `Cc1c(NC(=S)Nc2ccccc2)c(=O)n(-c2ccccc2)n1C`, the inhibition was -4.22%.

`CC(C)(C)NC(=O)NC(=O)CN1CCC(Cc2ccccc2)CC1`: the inhibition is 38.1% (active).

As to `COc1ccccc1NC(=O)C1CCCN1S(=O)(=O)c1ccc(Cl)cc1` (centres undefined), the inhibition was -0.35%.

Consider `Cc1ccc(-c2nn(-c3ccc(F)cc3)cc2C(=O)NCC(c2cccs2)N2CCOCC2)cc1` (centres undefined), for which the inhibition was -1.94%.

With `COC(=O)c1ccc2nc(-c3ccc(OC)c(OC)c3)c(Cc3ccccc3)n2c1`, the inhibition is 14.6%.

For `CC(C)c1ccc(C2C(C#N)=C(N)Oc3c2oc(CO)cc3=O)cc1` (centres undefined), the inhibition is -3.69%.

For the molecule `CCCCNC(=O)C[C@H]1C[C@@]2(C(=O)OC)C(=C[C@H](COCc3ccccc3)O[C@@H]2C)N(Cc2ccc(Cl)cc2Cl)C1=O`, the inhibition was 1.55%.

Consider `CC1(C)C(=O)Nc2ccccc2N1C(=O)COC(=O)Cn1cnc2ccccc2c1=O`, for which the inhibition was 1.64%.

For `CCOc1ccc(-n2c(SCC(=O)Nc3cc(C)c(NC(=O)c4ccccc4)cc3OC)nnc2-c2cccs2)cc1`, the inhibition was -0.28%.

`COc1cc2[nH]c(=S)n(Cc3ccc(C)o3)c(=O)c2cc1OC`: the inhibition is -2.92%.

In the case of `COC(=O)[C@]12C[C@H](CC(=O)NCc3cccs3)C(=O)N(CCc3ccc(OC)c(OC)c3)C1=C[C@H](C(C)C)O[C@@H]2C1CC1`, the inhibition is -0.69%.

`CCOC(=O)CSc1nc(C)cc2c1C(=O)OC2`: the inhibition is -0.04%.

On to `O=C1CC[C@@H](COc2ccc3[nH]cc(-c4ccccc4)c3c2-c2ccccc2)N1`, for which the inhibition is -0.59%.

Regarding `COc1ccc(CCn2c(=N)c(C(=O)NCC3CCCO3)cc3c(=O)n4cccc(C)c4nc32)cc1OC` (centres undefined), the inhibition is 24.6% (active).

For the molecule `Cc1ccc(S(=O)(=O)NCCSC(C)(C)C)cc1`, the inhibition is -0.21%.

Turning to `O=C(Nc1cccc(Cl)c1)OC1CC2CC1[C@H]1CCCCN1[C@H]2Cc1ccccc1` (some centres undefined), the inhibition is 0.5%.

Regarding `Cc1noc(C)c1NC(=O)Nc1cccc2c1O[C@H](CN(C)C(=O)Nc1ccccc1)[C@@H](C)CN([C@H](C)CO)C2=O`, the inhibition was -2.78%.

For the molecule `COC(=O)c1sc(N)c(C(=O)OC)c1COC(=O)CNS(=O)(=O)c1ccc(C)cc1`, the inhibition was -0.33%.

`O=C(O)c1cc(S(=O)(=O)NC2CCCc3ccccc32)ccc1O` (centres undefined): the inhibition is 26.4% (active).

Turning to `C=CCN1C(=O)[C@@H](CC(=O)NCCCCc2ccccc2)[C@]2(C(=O)OCC)CCCCC/C=C/12`, the inhibition was -1.86%.

Consider `Nc1ncnc2c1ncn2[C@@H]1O[C@H](C(=O)N2CCSC2)[C@@H](O)[C@H]1O`, for which the inhibition is 2.48%.

As to `O=C(CN1CCCCC1)Nc1ccccc1C(=O)NC1CC1`, the inhibition is 3.15%.

Turning to `COc1ccccc1N(CC(=O)N/N=C(\C)c1ccccc1O)S(=O)(=O)c1ccc(C)cc1`, the inhibition is -1.56%.

For the molecule `CN(C)CCn1c(=S)[nH]c2ccc(Cl)cc2c1=O`, the inhibition was -4.42%.

Regarding `Cc1ccc(S(=O)(=O)N(CC(=O)N/N=C/c2ccc(F)cc2)c2cccc3cccnc23)cc1`, the inhibition was 24.1% (active).

Regarding `CCC(C(=O)OC)n1cnc2scc(-c3ccc(C)cc3)c2c1=O` (centres undefined), the inhibition was 0.64%.

For `CC(C)CNS(=O)(=O)CC1NCCc2ccccc21` (centres undefined), the inhibition was 1.66%.

Take `CCOc1ccccc1NC(=O)C12CC3CC(C1)CC(c1ccc(C)cc1)(C3)C2`: the inhibition is 2.15%.

`CCCCn1c(N)c(N(CC(C)C)C(=O)c2cnc(C)cn2)c(=O)[nH]c1=O`: the inhibition was -0.01%.

`COc1ccc(C)c(Cn2c(-c3nonc3N)nc3ccccc32)c1`: the inhibition was -5.53%.

On to `C#CCCN([C@H](C(=O)OC)C(C)C)S(=O)(=O)c1ccc(F)cc1Br`, for which the inhibition is -0.78%.

In the case of `CC(C)CSc1nnc(-c2cccnc2)n1Cc1ccccc1`, the inhibition is -0.61%.

As for `Cc1ccc(S(=O)(=O)N2CCN(C(=O)CCC(=O)NC3CCCc4ccccc43)CC2)cc1` (centres undefined), the inhibition was -0.03%.

Consider `COc1ccc(C(C)C)cc1-c1ccc2nncn2c1`, for which the inhibition was 42.2% (active).

For the molecule `COC(=O)[C@]12C[C@H](CC(=O)NCc3cccc4ccccc34)C(=O)N(CCc3ccc(OC)c(OC)c3)C1=C[C@H](C1CCCC1)O[C@@H]2C`, the inhibition was 0%.

For `O=C(CSc1nc2ccccc2nc1N1CCCCC1)N1CCN(S(=O)(=O)c2cccc([N+](=O)[O-])c2)CC1`, the inhibition was -2.11%.

Turning to `CCOC(=O)CSc1nc(N2CCOCC2)c2c(c1C#N)CC(C(C)C)OC2` (centres undefined), the inhibition is 1.09%.

As to `C=CCN1C(=O)[C@@H](CC(=O)NCCCOCCCC)[C@]2(C(=O)OCC)CCCCC/C=C/12`, the inhibition is -0.5%.

With `O=C(C1CCN(S(=O)(=O)c2ccccc2)CC1)N1CCN(C2CCCCC2)CC1`, the inhibition was -0.54%.

With `CCCCN1C(=O)C(CC(=O)NCc2cccs2)CC(C(=O)N2CCOCC2)=C1C` (centres undefined), the inhibition is 22.9% (active).

Consider `COC(=O)c1ccc(CNC(=O)C2CCC(=O)N(Cc3cccc(F)c3)C2)cc1` (centres undefined), for which the inhibition was 0.28%.

As to `CC(CCN1CCC(C(O)(c2ccccc2)c2ccccc2)CC1)Oc1ccc([N+](=O)[O-])cc1Cl` (centres undefined), the inhibition was -2.34%.

In the case of `O=C(CSc1nnc(COc2ccccc2)n1Cc1ccco1)c1ccc2ccccc2c1`, the inhibition was -1.9%.

Consider `CC(C)C(=O)N1CCN(c2nc(-c3ccccc3)c3c(c2C#N)CC(C)(C)OC3)CC1`, for which the inhibition is -0.61%.

Regarding `COc1ccc(N2CCN(CCNS(=O)(=O)c3ccc(Cl)s3)CC2)cc1`, the inhibition is -0.57%.

As to `O=C(Nc1cc(F)cc(F)c1)OC1CCC12CCC(c1ccccc1)CC2` (centres undefined), the inhibition is -0.77%.

In the case of `O=C(OCC(=O)N1CCN(c2ccccc2)CC1)c1ccc([N+](=O)[O-])s1`, the inhibition is -3.28%.

Take `Oc1c(CN2CCOCC2)ccc(CN2CCOCC2)c1O`: the inhibition was 25.4% (active).

For the molecule `C=CCOc1ccc(/C=C/C(=O)OC(C)C(=O)Nc2ccc(NC(C)=O)cc2)cc1` (centres undefined), the inhibition was 0.2%.
